Hit rate of the full screen: of about 340,000 compounds, about 6,400 (1.9%) were called active. A call without a number means that no potency is given here. Inconclusive results (about 4%) are left out. Calls come from the whole dose curve; as a rule, active = well fitted falling curve with a large enough effect; inconclusive = small, poorly fitted or top-dose-only effect; inactive = no such curve, though single readings can be large or run the other way. This excerpt belongs to a sample that is enriched for actives.
Target: ATP-dependent Clp protease proteolytic subunit (Bacillus subtilis (strain 168)) (UniProt P80244)
Assay: qHTS Assay for Activators of ClpP; note: the source files actives as falling curves though it sought activators and does not explain the sign; nearly all actives have a fitted effect of over 65% in size
Conditions: purified B. subtilis ClpP, FRET peptide cleavage, 20 min; series mostly up to 57.5 µM
Outline: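 Purified B. subtilis ClpP, 10 microg/mL final in Tris/HCl pH8 with KCl, BSA, glycerol and Tween-20, cleaved an Abz/nitrotyrosine-quenched decapeptide. Fluorescence (ex 320, em 430) was read at 0 and 20 min at room temperature. Delta was normalized to 5.8 microM ADEP and DMSO/no-enzyme controls.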
Potency is the fitted concentration of half-maximal effect.

ATP-dependent Clp protease proteolytic subunit (Bacillus subtilis (strain 168)), sequence (P80244 whole entry, looked up): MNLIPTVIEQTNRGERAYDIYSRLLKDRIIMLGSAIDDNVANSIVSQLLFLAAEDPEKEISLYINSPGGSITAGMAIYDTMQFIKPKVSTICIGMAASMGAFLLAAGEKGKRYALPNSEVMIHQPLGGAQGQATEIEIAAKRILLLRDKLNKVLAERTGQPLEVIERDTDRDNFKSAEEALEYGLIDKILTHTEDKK

Row | Structure (SMILES) | Potency
1 | CC(=O)N1Cc2cc(C(=O)NCc3cccc(F)c3)nc(-c3cccc(C4=CCCCC4)c3)c2[C@H]1CCO | inactive
2 | CC1(C(=O)Nc2ccccc2Br)CCN1C(=O)CC1CC1 (configuration not stated) | inactive
3 | Cc1cccc2cc(C#N)c(N3CCCC3)nc12 | 28.2 µM (active)
4 | Cc1ccc(C(=O)COc2cccc(NC(=O)c3ccco3)c2)cc1 | 15.8 µM (active)
5 | COc1ccc(/C=C2\SC(=O)N(CCC(=O)NC3CCS(=O)(=O)C3)C2=O)cc1 (configuration not stated) | inactive
6 | Cc1nn(-c2ccccc2)c2c1C(c1ccc(F)cc1)C(C#N)=C(N)O2 (configuration not stated) | inactive
7 | COc1ccc(N2c3ccccc3CN(Cc3ccccc3)[C@@H](C)[C@H]2Cc2ccc(-c3ccccc3)cc2)cc1 | inactive
8 | CC1CCCN(C(=O)c2cc(-c3ccco3)nc3ccccc23)C1 (configuration not stated) | inactive
9 | c1ccc(-c2ccnc3nc(-n4cccc4)nn23)cc1 | 1.78 µM (active)
10 | C[C@@H]1CN([C@@H](C)CO)C(=O)c2cc(Br)cnc2O[C@H]1CN(C)Cc1ccc(-c2ccccc2)cc1 | inactive
11 | OCC(O)C(O)C(O)C(O)C=Nc1ccc(/C=C/c2ccnc3ccccc23)cc1 (configuration not stated) | inactive
12 | CCC(C)n1[nH]c(=O)c2c(C)cc(C)nc21 (configuration not stated) | inactive
13 | CCOc1ccc(-c2cc3nc(C4CCN(C(=O)OC(C)(C)C)CC4)c(C(=O)Nc4cccc(CC)c4)cn3n2)cc1 | inactive
14 | Cc1nc(-c2ccccc2)sc1-c1nc(-c2ccccc2)ncc1S(=O)(=O)c1ccccc1 | 31.6 µM (active)
15 | Cc1c(C)n(Cc2ccc(Cl)cc2)c2ccc(C(=O)NCCc3ccc(S(N)(=O)=O)cc3)cc12 | 14.1 µM (active)
16 | COc1cccc(-c2cc(NC(C)=O)c3ncc(-c4cccc(C(C)=O)c4)n3c2)c1 | inactive
17 | COc1ccc(C(C)(O)c2nc(-c3cc(F)cc(F)c3)cs2)cc1 (configuration not stated) | inactive
18 | CCOCCCNc1c(CC)c(C)c(C#N)c2nc3ccccc3n12 | inactive
19 | c1ccc(-c2c[nH]c(-c3ccccc3)c2)cc1 | 20 µM (active)
20 | CC(=O)c1ccc(Nc2nc(C(N)c3ccccc3Cl)cs2)cc1 (configuration not stated) | inactive
21 | CN1CN(C)c2ccc([N+](=O)[O-])c3cccc1c23 | 15.8 µM (active)
22 | Cc1ccc(N2CC(C(=O)Nc3ccc(N(C)C)cc3)CC2=O)cc1Cl (configuration not stated) | inactive
23 | CC(=O)Nc1ccc(NC(=O)COc2ccc(-c3ccccc3)cc2)cc1 | inactive
24 | Cc1ccc(-c2nc(SCc3ccc(Br)cc3)n3[nH]c(=O)cc3n2)cc1 | inactive
25 | O=C(NCc1cccnc1)c1cc(C2CCCN(C(=O)CCCc3ccccc3)C2)on1 (configuration not stated) | inactive
26 | CC(c1ccco1)N(C(=O)COc1ccccc1[N+](=O)[O-])c1ccccn1 (configuration not stated) | 15.8 µM (active)

Row | Structure (SMILES) | Potency
27 | CCCCOCCCNC(=O)C[C@@H]1C[C@@]2(C(=O)OCC)CCCC=C2N(CCC2=CCCCC2)C1=O | inactive
28 | Cn1ncc(Br)c1C(=O)NCc1cccs1 | inactive
29 | CCC(=O)N(Cc1cc2ccccc2[nH]c1=O)c1ccc(OC)cc1 | inactive
30 | O=C(Cn1c(=O)n(-c2ccc(F)cc2)c(=O)c2sc3ccccc3c21)NC1CCCC1 | inactive
31 | CCCCC(O)C1=C[N+](=O)CC=C1 (configuration not stated) | inactive
32 | O=C(C[C@H]1C[C@H]2c3cc(NS(=O)(=O)c4ccc(F)cc4)ccc3O[C@H]2[C@H](CO)O1)NCc1cc(F)ccc1F | inactive
33 | Cc1ccc(Cc2c(-c3ccco3)nc3ccc(Cl)cn23)cc1 | inactive
34 | CC(CCCc1ccccc1)NC(=O)c1nn(-c2ccc(Cl)cc2)nc1CO (configuration not stated) | 31.6 µM (active)
35 | CCc1cc(C(N)=O)c(NC(=O)c2ccc(OC)cc2)s1 | inactive
36 | CCOC(=O)c1ccc(COC(=O)c2cc(=O)[nH]c3ccccc23)o1 | 15.8 µM (active)
37 | Cn1c(=O)c2c(n3c4ccccc4nc13)NC(=O)CC2c1cccc(Cl)c1 (configuration not stated) | inactive
38 | NS(=O)(=O)c1ccc(NC(=O)COC(=O)c2ccco2)cc1 | inactive
39 | Cc1cc2nn(-c3ccc(Cl)cc3)nc2cc1NC(=O)C(C)C | inactive
40 | NC(c1ccccc1)c1csc(NC(=O)Nc2cccc(C(F)(F)F)c2)n1 (configuration not stated) | inactive
41 | CC(=O)C1=C(O)C(=O)N(c2ccc(Br)cc2)C1c1ccc([N+](=O)[O-])cc1 (configuration not stated) | inactive
42 | C=CCNC(=O)c1ccc2nc(-c3ccco3)c(-c3ccco3)nc2c1 | inactive
43 | COC(=O)c1ccc2nc(-c3ccc(C)cc3)c(Cc3ccc(OC)cc3C)n2c1 | inactive
44 | FC(F)(F)c1cccc(-c2nc3ccccc3n2C(c2ccccc2)c2nc3ccccc3[nH]2)c1 (configuration not stated) | inactive
45 | O=C(Cc1ccc(Cl)cc1)Nc1ccc2nn(-c3ccc(Cl)cc3)nc2c1 | inactive
46 | CC(=O)Nc1ccc(S(=O)(=O)N2CCN(c3ccccc3)CC2)cc1 | inactive
47 | Cc1nc2c(OCC(=O)C(C)(C)C)cccn2c1N(C)Cc1cccs1 | inactive
48 | COc1ccccc1CNc1nc(Nc2ccccc2Cl)c2sccc2n1 | inactive
49 | Cc1[nH]c2ccccc2c1C(=O)CN1CCCC(C)C1 (configuration not stated) | inactive
50 | COc1ccc2c(C)c(CCC(=O)NCc3ccc(OC)c(OC)c3)c(=O)oc2c1 | inactive
51 | Cc1ccc(-n2ncc(C(=O)NC3CC3)c2C2CCN(C(=O)OC(C)(C)C)CC2)c(C)c1 | inactive
52 | Cc1cc(NC(=O)CN2CCCC(C)C2)n(-c2nc3ccccc3s2)n1 (configuration not stated) | 17.8 µM (active)

Row | Structure (SMILES) | Potency
53 | Brc1cccc[n+]1Cc1cccc(C[n+]2ccccc2Br)c1 | inactive
54 | CCOc1ccc2nc(N3CCCN(C(=O)Nc4ccccc4C)CC3)c(C#N)cc2c1 | inactive
55 | COc1ccc(NC(=O)CN2CCN(S(=O)(=O)c3ccc(F)cc3)CC2)cc1Cl | inactive
56 | Cc1ccc(-c2ccc(=O)n(CC(=O)NCCCN3CCCCC3)n2)cc1 | 14.1 µM (active)
57 | COc1ccc(C2OC(CCc3ccccc3)Cc3[nH]c(=S)[nH]c(=O)c32)cc1 (configuration not stated) | inactive
58 | Nc1nc2ncccn2c1-c1ccccc1 | inactive
59 | CC(C)Nc1nc(NCCOc2ccccc2Cl)c2sccc2n1 | inactive
60 | OC[C@@H]1CN(Cc2cccs2)C[C@H](n2cnc3c(Nc4ccccc4)ncnc32)O1 | inactive
61 | CN(N)c1nc(N2CCCC2)nc(N2CCCC2)n1 | 31.6 µM (active)
62 | Cc1ccc(NC(=O)c2ccco2)cc1 | inactive
63 | O=C(CSC1=Nc2ccccc2C2=NC(CC(=O)NCc3ccco3)C(=O)N12)NCc1ccco1 (configuration not stated) | inactive
64 | Cc1ccc(Nc2nc(N3CCOCC3)nc(N3CCOCC3)n2)cc1Cl | inactive
65 | CCOC(=O)c1c(NC(=O)COc2cc(C)ccc2C(C)C)sc(C)c1C | inactive
66 | CC(C)(C)C1CCC(NC(=O)c2cnn3c2NC(=C2CC2)C=C3C(F)F)CC1 (configuration not stated) | inactive
67 | COc1ccc(-c2csc(Nc3cccc(C)n3)n2)cc1OC | inactive
68 | Cc1ccc(CNC(=O)CSC2=Nc3ccccc3C3=NC(C)C(=O)N23)cc1 (configuration not stated) | inactive
69 | CC1=C(C(=O)Nc2ccccc2)C(c2ccc(C)cc2)n2nc(SCc3ccccc3C)nc2N1 (configuration not stated) | inactive
70 | C[C@H](NC(=O)CC[C@H]1O[C@@H](n2ccc(=O)[nH]c2=O)[C@H](O)[C@@H]1O)c1cccc2ccccc12 | inactive
71 | CCC(C)CN1C(=O)CN(S(C)(=O)=O)CC1(C)C(=O)Nc1ccc2c(c1)OCCO2 (configuration not stated) | inactive
72 | O=C(CN1CCOCC1)Nc1c2c(nc3c1CCC3)CCC2 | inactive
73 | COc1ccc(-c2cc(C(=O)NCCCN3CCCC3=O)c3ccccc3n2)cc1OC | inactive
74 | Cc1ccc(C(=O)/C=C/c2c(C)nn(-c3ccccc3)c2Cl)cc1 | 6.31 µM (active)
75 | Cc1cccnc1C(NC(=O)C1CCN(Cc2ccc(Cl)c(Cl)c2)CC1)c1ccc(Cl)cc1 (configuration not stated) | inactive
76 | CCCNC(=O)C1(C)CCCN(C(=O)c2cccc(OC(C)=O)c2C)C1 (configuration not stated) | inactive
77 | Fc1cccc(Cc2c(-c3ccc(Cl)cc3)nc3ccc(Cl)cn23)c1 | inactive
78 | COCCNC(=O)CSc1nc(N)c(NC(=O)c2ccco2)c(=O)[nH]1 | inactive

Row | Structure (SMILES) | Potency
79 | COCCNc1nc(-n2nc(C)cc2C)nc2sc3c(c12)CCCC3 | 28.2 µM (active)
80 | CCc1nc2c(OCCc3cccc(OC)c3)cccn2c1N(C)C(=O)c1ccc(C)cc1 | inactive
81 | Nc1nonc1C(=O)NCCc1ccccc1 | inactive
82 | CCOC(=O)[C@H]1Nc2ccc(Cl)cc2[C@@H]2[C@H]1C1CC(c3ccccc31)N2C(=O)OCc1ccccc1 (some centres not stated) | inactive
83 | COc1ccc(CCNC(=O)Nc2ccc3c(c2)c(=O)n(C)n3C)cc1OC | inactive
84 | COc1ccccc1CNC(=O)c1cc(-c2cc(F)ccc2OC)n[nH]1 | inactive
85 | COc1cc2c(C(=O)O)c(C)n(C)c2c2ccccc12 | inactive
86 | COc1cc(N)c(Cl)cc1C(=O)OCC(=O)c1ccc2c(c1)NC(=O)CO2 | 14.1 µM (active)
87 | C#Cc1cc(N2CCN(C(=O)c3ccoc3)CC2)n2nc(-c3cccc(Cl)c3)cc2n1 | inactive
88 | CC(C)(C)OC(=O)c1c(N)n(CCCN2CCCC2=O)c2nc3ccccc3nc12 | inactive
89 | Cc1cc(N2CCN(S(=O)(=O)c3ccc(C)c(C)c3)CC2)c2ccccc2n1 | inactive
90 | COc1cccc(NC(=O)CN2CCN(CC(=O)Nc3ccccc3Cl)CC2)c1 | inactive
91 | COC(=O)c1c(C)c(C)nc(N)c1C#N | 8.91 µM (active)
92 | CC(C)(C)C1CCc2c(sc3nc(SCC(N)=O)nc(N)c23)C1 (configuration not stated) | inactive
93 | Cc1ccc2nc(-c3ccc(SCC(=O)Nc4cc(C)on4)nc3)[nH]c2c1 | 31.6 µM (active)
94 | O=C(Nc1cccc(S(=O)(=O)N2CCOCC2)c1)C12CC3CC(CC(C3)C1)C2 | 31.6 µM (active)
95 | CC(C)(C)c1ccc(OCC(=O)N2CCC(c3nc4ccccc4s3)CC2)cc1 | inactive
96 | NC(=S)NN=Cc1ccc(OC(=O)COc2cc(Cl)c(Cl)cc2Cl)cn1 | inactive
97 | COc1ccc(-c2cc3ccc(OCc4nn[nH]n4)cc3oc2=O)cc1 | inactive
98 | Cc1ccc(-c2ccc(=O)n(Cc3ccc(F)cc3Cl)n2)cc1 | inactive
99 | CSc1ccc(CNC(=O)C2(C)CCCN2C)cc1 (configuration not stated) | inactive
100 | Cn1c(=O)n(Cc2ccco2)c(=N)c2c3c(sc21)CCCC3 | inactive
101 | COc1ccccc1NC(=O)CN1CCN(S(=O)(=O)c2ccc(Br)cc2)CC1 | inactive
102 | CN(C)c1ccc(/C=C/C=C/c2ccnc3ccccc23)cc1 | inactive

— PubChem BioAssay AID651965 (National Center for Advancing Translational Sciences (NCATS), 2013)
